Screens as filed in PubChem BioAssay.
A selection: hits, their analogues and other compounds. The true share with any hit is near 2.4%.
D2 PAM-1 – positive allosteric modulators of human D2 dopamine receptor; DiscoveRx D2 beta-arrestin cells, luminescence, 90 min; 100% = 57 uM dopamine signal; potentiation, % (concentration not given with the values); hit rate 0.23% among 360,000; in the data active = potentiation above about 50%; inconclusive = mostly about 30% to 49%
Target sequence (P14416 whole entry, looked up): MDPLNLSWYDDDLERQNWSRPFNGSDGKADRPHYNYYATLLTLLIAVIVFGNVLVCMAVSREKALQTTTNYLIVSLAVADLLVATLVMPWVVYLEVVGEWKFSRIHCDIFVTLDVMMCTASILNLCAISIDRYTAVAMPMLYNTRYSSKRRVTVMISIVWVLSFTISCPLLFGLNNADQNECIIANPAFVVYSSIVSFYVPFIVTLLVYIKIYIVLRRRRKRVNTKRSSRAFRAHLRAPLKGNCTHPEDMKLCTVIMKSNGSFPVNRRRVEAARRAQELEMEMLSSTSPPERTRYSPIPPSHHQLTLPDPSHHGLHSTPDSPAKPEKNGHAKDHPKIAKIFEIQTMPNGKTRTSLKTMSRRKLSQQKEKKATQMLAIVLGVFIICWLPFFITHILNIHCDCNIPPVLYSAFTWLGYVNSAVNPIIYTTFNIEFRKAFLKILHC
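PathHunter D2 cells, attached overnight at 37 deg C, received compound in DMSO plus dopamine at EC20 (50 nM final) for 90 min at 37 deg C. Beta-arrestin recruitment was read as luminescence after 1 h with detection reagent at ambient temperature.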
D2 ag-1 – activates the human D2 dopamine receptor. activation, % (no concentration beside the values). DiscoveRx PathHunter D2 beta-arrestin, luminescence, 90 min; 100% = 57 uM dopamine signal. P14416. hit rate 0.084% among 360,000; in the data active = activation above about 40%; inconclusive = between about 15% and that limit
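Agonist mode: compounds alone added to overnight-plated D2 PathHunter cells for 90 min at 37 C, with 57 uM final dopamine (EC100) defining full response. Beta-arrestin recruitment detected by chemiluminescent reagent, read after 1 h at ambient temperature.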
D2 PAM-2 – D2 dopamine receptor (human) potentiation. P14416. HEK293 T-REx D2, calcium flux, EC20 dopamine potentiation. potentiation, % at 10 µM. hit rate 0.34% among 340,000;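 active = potentiation over 3 SD above the plate norm, cut at about 30% in these data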; note: 0% is about no effect
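Primary screen. Calcium kinetics in induced HEK293 T-REx D2 cells: compound pre-addition 180 s, EC20 dopamine, 180 s more.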
D2 ag-2 – D2 dopamine receptor (human) agonism | HEK293 T-REx D2 cells, calcium flux agonist mode | activation, % at 2 µM | hit rate 0.53% among 340,000 | AID 485358;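 active = activation over 3 SD above normal in the single-dose calcium agonist read, cut at about 30% in these data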; note: 0% is about no effect
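Tetracycline-induced HEK293 T-REx cells with force-coupled D2 receptor, plated overnight at 30 C, loaded with no-wash calcium dye. After a 10 s baseline, compound was pin-added and calcium flux read kinetically for 180 s; calcium rises flagged agonists.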
D2 antag – antagonizes the human D2 dopamine receptor. hit rate 2% among 340,000. AID 485344. HEK293 TREx D2 cells, calcium flux, dopamine EC80. inhibition, % at 10 µM. P14416; in the data active = inhibition above about 30%; inactive = below that, where a call was filed; note: 0% is about no effect
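HEK293 T-REx D2 cells, tet-induced, calcium dye no-wash. Cpd pintool add, 180 s kinetic, then EC80 DA, 180 s kinetic. Ca flux read.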
D3 ag – confirmation of human D3 dopamine receptor agonists, beta-arrestin. shares compounds with D2 ag-2. DiscoveRx D3 beta-arrestin cells, luminescence, 90 min. Potency, µM (series often up to 76.9 µM), inactives show at the highest dose activation, most hits filed as activators. hit rate 4% among 2,300;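 note: potency is the fitted concentration of half-maximal effect; 100% = dopamine control response; nearly all actives have a fitted effect of over 70% in size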
D2 ag-3 – D2 receptor agonism, beta-arrestin counterscreen; shares compounds with D2 ag-2; DiscoveRx PathHunter D2 beta-arrestin, luminescence, 90 min; response scale: percent relative to full dopamine signal; Potency, µM (top dose mostly 76.9 µM), without a hit: top-dose activation, actives largely listed as activators; hit rate 5.9% among 2,300; AID 720507; note: potency is the fitted concentration of half-maximal effect; % of control where 0% means no effect; nearly all actives have a fitted effect of over 70% in size
Starred values were filed as active, the others as inactive; ? = inconclusive; · = no result given. Unless noted, calls come from the whole dose curve; as a rule, active = well fitted activation curve with a large enough effect; inconclusive = small, poorly fitted or top-dose-only effect; inactive = flat fitted curve, though single readings scatter.

SMILES	D2 PAM-1	D2 ag-1	D2 PAM-2	D2 ag-2	D2 antag	D3 ag	D2 ag-3
CC(=O)c1ccc(N2CCN(C(=O)NCc3noc4ccc(C)cc34)CC2)cc1	·	·	-1	-1	·	·	·
COc1cccc(CNc2ncnc3ccc(-c4c(C)noc4C)cc23)c1	·	·	-1	0	9	12%	18%
CN(C)S(=O)(=O)c1ccc(NC(=O)/C=C/c2ccccc2Cl)cc1	-13	?	18	14	13	?	15%
O=C(CSc1nc2c([nH]c3ccccc32)c(=O)n1-c1cccc(Cl)c1)N1CCc2ccccc21	·	·	-6	·	·	·	·
Cc1nnc(NC(=O)CCC(=O)N2CCN(CCOc3cccc4ccccc34)CC2)s1	-22	?	-24	55*	52*	?	?
O=C(NCCN1CCN(c2ccccc2Cl)CC1)Nc1ccccc1	-9	6	-24	67*	52*	17%	10%
Cc1cc(N2CCN(c3ccccc3)CC2)n2ncnc2n1	-2	-2	6	0	-7	·	·
Cc1cccc(N(Cc2ccccc2)C(=O)C2CCN(C(=O)c3ccccc3C)CC2)c1	-10	1	0	0	-55	-14%	3%
Cc1cc(C)n2nc(C(=O)Nc3ccn(Cc4ccccc4C)n3)cc2n1	-1	0	0	51*	-8	2%	-2%
CC1CN(C(=O)CNC(=O)Cc2cccc3ccccc23)CC(C)O1 (configuration not stated)	0	-2	-11	1	-22	1%	0%
O=C(COc1ccc(Cl)cc1)NNC(=O)c1cccnc1	-2	-4	1	0	8	-12%	-3%
COc1cc2cc(C(c3nnnn3C3CCCC3)N3CCc4ccccc43)c(=O)[nH]c2cc1OC (configuration not stated)	-4	2	4	0	-2	·	·
Cn1c(C(=O)NCCN2CCN(c3ccccc3F)CC2)cc2c(=O)n(C)c3ccccc3c21	-10	10	-35	54*	95*	-8%	11%
CCCCN(C(=O)c1ccc2c(c1)OCO2)C1CCS(=O)(=O)C1 (configuration not stated)	0	-3	2	2	-26	·	·
COc1ccc(N2CCN(C(=O)Cn3cnc4sc(C)c(S(=O)(=O)N5CCC(C)CC5)c4c3=O)CC2)cc1	·	·	12	1	·	·	·
Cc1cccc2c1N(Cc1ccccc1OCCC(C)C)C(=O)C2=O	·	·	0	-1	·	·	·
O=C(C1CCN(S(=O)(=O)c2ccc(Cl)c(C(F)(F)F)c2)CC1)N1CCC1	-1	5	1	1	-9	0%	1%
CCCCNC(=O)c1ccc2c(=O)n(Cc3ccc(OC)cc3)c(=O)[nH]c2c1	·	·	·	0	·	·	·
CCCCN1CC(=O)N2[C@H]3c4ccc(OC)cc4OC[C@@H]3[C@H](C(=O)OCC)[C@]2(C)C1=O	-1	1	3	-1	-15	-2%	-1%
O=C(c1ccco1)N1CCN(CC(O)COc2ccc(Br)cc2)CC1 (configuration not stated)	-4	5	-19	76*	77*	?	?
COc1ccc(NC(=O)c2c(C)oc3ccc(O)c(CN4CCC(C)CC4)c23)cc1Cl	·	·	-8	·	·	·	·
COc1cccc(-c2c(C(=O)N/N=C/c3cccs3)nnn2-c2nonc2N)c1	-4	-7	23	3	21	-13%	-5%
COc1ccc(C2C=C(c3ccccc3)Nc3nnnn32)cc1 (configuration not stated)	-11	1	4	·	·	-6%	-3%
COc1ccc(-c2noc(N3CCC(C(=O)N(C)c4cc(Cl)ccc4OC)CC3)n2)cc1	·	·	2	0	·	·	·
COc1cc(C(=S)N2CCOCC2)cc(OC)c1OC(=O)c1ccc(C)cc1	-2	-6	5	0	27	1%	2%
CCCN1C(=O)/C(=C/c2c(NCCCOC(C)C)nc3c(C)cccn3c2=O)SC1=S	-15	-9	3	5	-7	-12%	-1%
Cc1ccc2c(c1)N(C(C)C(=O)NCc1ccc3c(c1)OCO3)C(=O)CO2 (configuration not stated)	-3	5	-7	0	16	-1%	-1%
CCN(CC)c1ccc(NC(=O)C2COc3ccc(OC)cc3C2)c(C)c1 (configuration not stated)	·	·	-4	0	·	·	·
COc1cc(/C=C2/SC(=S)NC2=O)ccc1OS(=O)(=O)c1ccc(C)cc1	-17	-4	1	5	-3	·	·
